IDE exosite inh – insulin-degrading enzyme (human) exo-site inhibition; z-score at 20 µM; 17,000 compounds, 6.3% hits; purified IDE, FL-6b probe fluorescence polarization; active compounds read low; P14735;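 active = z-score of -3 or lower, meaning strong loss of probe binding signal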;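 note: His-tagged human IDE residues 42-1019 made in E. coli with 30 nM FL-6b probe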
Target sequence (P14735 42-1019 limits assumed): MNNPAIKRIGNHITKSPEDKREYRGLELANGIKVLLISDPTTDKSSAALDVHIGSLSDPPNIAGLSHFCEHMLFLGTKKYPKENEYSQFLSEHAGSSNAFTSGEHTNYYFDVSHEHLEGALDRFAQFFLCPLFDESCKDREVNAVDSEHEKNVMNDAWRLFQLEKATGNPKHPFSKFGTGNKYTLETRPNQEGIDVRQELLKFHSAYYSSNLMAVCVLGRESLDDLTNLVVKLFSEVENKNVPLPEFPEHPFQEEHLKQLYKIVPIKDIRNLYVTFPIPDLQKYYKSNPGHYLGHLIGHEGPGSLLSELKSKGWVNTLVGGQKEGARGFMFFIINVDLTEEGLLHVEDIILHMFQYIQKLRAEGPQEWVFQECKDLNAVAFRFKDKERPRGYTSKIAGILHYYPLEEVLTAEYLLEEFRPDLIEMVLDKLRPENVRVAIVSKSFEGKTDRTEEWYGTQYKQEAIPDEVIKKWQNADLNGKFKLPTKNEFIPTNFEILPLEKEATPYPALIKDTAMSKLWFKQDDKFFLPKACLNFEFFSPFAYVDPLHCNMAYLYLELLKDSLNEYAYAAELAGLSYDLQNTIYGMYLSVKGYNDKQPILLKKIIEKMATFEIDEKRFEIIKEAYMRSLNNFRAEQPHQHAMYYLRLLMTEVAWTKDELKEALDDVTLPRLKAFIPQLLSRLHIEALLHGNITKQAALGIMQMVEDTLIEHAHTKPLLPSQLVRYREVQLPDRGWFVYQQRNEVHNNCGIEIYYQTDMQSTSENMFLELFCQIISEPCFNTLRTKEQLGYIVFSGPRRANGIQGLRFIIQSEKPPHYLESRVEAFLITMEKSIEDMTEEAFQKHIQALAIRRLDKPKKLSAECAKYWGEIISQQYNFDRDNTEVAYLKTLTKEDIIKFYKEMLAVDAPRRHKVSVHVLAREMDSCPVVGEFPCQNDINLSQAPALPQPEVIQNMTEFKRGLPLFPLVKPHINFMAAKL
Starred values were filed as active, the others as inactive; ! = not confirmed by another sample. This excerpt belongs to a sample that is enriched for hits.

SMILES	IDE exosite inh
CCC(=O)N1CC(=O)N2[C@H](C1)[C@@H](c1ccc(C#Cc3cccnc3)cc1)[C@@H]2CO	-1
O=S(=O)(Cc1ccccc1)N1CCCCN2[C@H](C1)[C@@H](c1ccc(C#Cc3ccccc3)cc1)[C@@H]2CO	-1.9
N#C[C@H]1[C@@H](c2ccc(C3=CCCC3)cc2)[C@H](CO)N1C(=O)c1cccc(F)c1	4.1
O=C(C1CCOCC1)N1CC(=O)N2[C@H](C1)[C@H](c1ccc(C#CC3CC3)cc1)[C@@H]2CO	2
O=C(CC1CC1)N1CC(=O)N2[C@@H](CO)[C@H](c3ccc(C#Cc4ccc(F)cc4)cc3)[C@@H]2C1	-0.63
CC(C)C#Cc1ccc([C@@H]2[C@H](CO)N3C(=O)CN(C(=O)c4ccccn4)C[C@@H]23)cc1	-0.085
CCC(=O)NC[C@H]1[C@H](c2ccccc2)[C@H](CO)N1C(=O)C1CCC1	0.23
O=C(Nc1ccccc1F)N1CCCCN2[C@H](CO)[C@H](c3ccc(/C=C/c4ccccc4)cc3)[C@H]2C1	-4.9*
CN(C)C(=O)c1ccc(-c2ccc(C3[C@@H]4CN(C(=O)c5cnccn5)C[C@H]3N4)cc2)cc1 (stereo partly specified)	2.2
COc1ccccc1S(=O)(=O)N1C[C@@H]2N[C@H](C1)C2c1ccc(-c2ccc(F)cc2)cc1 (stereo partly specified)	3
COc1cccc(-c2ccc([C@@H]3[C@@H](C#N)N(C(=O)Cc4ccncc4)[C@@H]3CO)cc2)c1	-10*
O=C(c1ccc2c(c1)OCO2)N1CC(=O)N2[C@H](CO)[C@H](c3ccc(-c4ccccc4)cc3)[C@@H]2C1	3.1
O=C(NC[C@@H]1N[C@@H](CO)[C@H]1c1ccccc1)C1CCCC1	2.3
O=C(NC[C@H]1N[C@H](CO)[C@@H]1c1ccccc1)C1CCC1	0.4
O=C(C1CCCCC1)N1CC(=O)N2[C@H](CO)[C@H](c3ccc(-c4cccnc4)cc3)[C@@H]2C1	0.25
O=C(Nc1cccc(F)c1)N1CC(=O)N2[C@H](CO)[C@@H](c3ccc(C#CCC4CCCC4)cc3)[C@H]2C1	3
N#C[C@@H]1[C@H](c2ccccc2-c2ccccc2F)[C@@H](CO)N1C(=O)C1CCC1	-0.62
C[C@H]1CN([C@@H](C)CO)C(=O)c2ccccc2-c2ccccc2CO[C@@H]1CN(C)C(=O)Nc1cccc(C(F)(F)F)c1	0.52
CC(=O)N1CCCCN2[C@@H](CO)[C@@H](c3ccc(-c4ccc(C)cc4)cc3)[C@@H]2C1	1.1
COc1ccc(S(=O)(=O)Nc2ccc3c(c2)C(=O)N([C@H](C)CO)C[C@@H](C)[C@@H](CN(C)C(=O)Nc2c(C)noc2C)OCCCC[C@@H](C)O3)cc1	0.88
COc1cccc(C#Cc2ccc([C@@H]3[C@@H](CO)N4C(=O)CN(C(=O)C5CC5)C[C@H]34)cc2)c1	-1.9
COCC(=O)Nc1ccc2c(c1)C(=O)N(C)C[C@@H](OC)[C@@H](C)CN(C(=O)c1ccncc1)[C@@H](C)CO2	1.4
COc1ccccc1NC(=O)N1CC(=O)N2[C@H](C1)[C@H](c1ccc(C#CC(C)C)cc1)[C@@H]2CO	0.67
O=C(NC1CCCC1)N1CCCCN2[C@H](C1)[C@H](c1ccc(-c3ccccc3)cc1)[C@@H]2CO	-2.1
N#C[C@H]1[C@H](c2ccccc2C2=CCCC2)[C@H](CO)N1C(=O)NC1CCCCC1	0.092
SMILES	IDE exosite inh
C[C@H]1CN([C@@H](C)CO)C(=O)CCCn2cc(nn2)CO[C@H]1CN(C)C(=O)Nc1ccc2c(c1)OCO2	-0.56
CN(C)C(=O)c1cccc(-c2ccc([C@H]3[C@@H](C#N)N(C(=O)C4CCC4)[C@H]3CO)cc2)c1	3.9
COc1ccc(C#Cc2ccc([C@@H]3[C@H]4CN(C(=O)Nc5ccccc5F)CC(=O)N4[C@H]3CO)cc2)cc1	2
O=S(=O)(c1ccc(F)cc1)N1CCCCN2[C@H](CO)[C@H](c3ccc(-c4ccccc4)cc3)[C@H]2C1	1.4
CCCNC(=O)N1CC(=O)N2[C@H](CO)[C@@H](c3ccc(C#Cc4cccc(F)c4)cc3)[C@H]2C1	-3.7*
COc1cccc(NC(=O)N2CC(=O)N3[C@@H](CO)[C@@H](c4ccc(Br)cc4)[C@@H]3C2)c1	-0.29
CC(C)C#Cc1ccc([C@@H]2[C@H](CO)N3CCCCN(C(=O)c4ccc5c(c4)OCO5)C[C@@H]23)cc1	2.9
CCCNC(=O)N1CC2(CCN(Cc3nccs3)CC2)c2c([nH]c3cc(OC)ccc23)[C@H]1CO	-0.59
COc1ccc(C#Cc2ccc([C@H]3[C@H]4CN(C(=O)c5ccncc5)CCCCN4[C@H]3CO)cc2)cc1	3
O=C(c1ccncc1)N1CC(=O)N2[C@H](CO)[C@@H](c3ccc(-c4ccccc4F)cc3)[C@@H]2C1	-1.9
O=C(Nc1ccc2c(c1)[C@H]1C[C@H](CC(=O)N3CCOCC3)O[C@@H](CO)[C@H]1O2)Nc1ccccc1F	0.72
COCCNC(=O)C[C@H]1CC[C@@H]2[C@@H](COc3ccc(NC(=O)Nc4cccc(F)c4)cc3C(=O)N2C)O1	-0.56
COc1cccc(S(=O)(=O)N2CCCCN3[C@H](CO)[C@@H](c4ccc(C#CC5CC5)cc4)[C@@H]3C2)c1	3.8
COc1ccc2c3c([nH]c2c1)[C@H](CO)N(Cc1ccc(F)cc1)CC31CN(C)C1	-1.1
Cc1cccc(-c2ccc([C@@H]3[C@H]4CN(C(=O)c5ccncc5)CCCCN4[C@H]3CO)cc2)c1	-17*
CS(=O)(=O)N1[C@@H](C#N)[C@H](c2ccc(-c3ccccc3F)cc2)[C@@H]1CO	-5.2*
OC[C@@H]1[C@H](c2ccc(-c3ccc(F)cc3)cc2)[C@@H]2CN(Cc3cccnc3)CCCCN12	1.4
COc1ccc2c3c(n(C)c2c1)[C@H](CO)N(C(=O)CN(C)C)CC31CN(Cc2nccs2)C1	-1.8
CS(=O)(=O)N1[C@H](C#N)[C@@H](c2ccc(-c3ccccc3F)cc2)[C@H]1CO	-2.1
CCC(=O)N1CC(=O)N2[C@H](C1)[C@H](c1ccc(C#Cc3cccnc3)cc1)[C@@H]2CO	-3*
O=C(C1CCOCC1)N1CC(=O)N2[C@H](CO)[C@H](c3ccc(Br)cc3)[C@@H]2C1	-0.28
C/C=C/c1ccc([C@H]2[C@@H](CO)N[C@@H]2CNC(=O)CC2CC2)cc1	1.9
COc1ccccc1-c1ccccc1[C@@H]1[C@@H](C#N)N(C(=O)CN(C)C)[C@@H]1CO	-0.39
Cc1ccccc1-c1ccc([C@H]2[C@@H](CO)N3C(=O)CN(C(=O)c4ccccn4)C[C@@H]23)cc1	-12*
O=C(NC1CCCC1)N1CC(=O)N2[C@H](CO)[C@H](c3ccc(-c4ccncc4)cc3)[C@@H]2C1	0.54
COc1cccc(-c2ccc([C@H]3[C@@H](CO)N4CCCCN(S(=O)(=O)c5cccs5)C[C@@H]34)cc2)c1	2
O=C(c1cccnc1)N1CC(=O)N2[C@H](CO)[C@H](c3ccc(-c4ccccc4F)cc3)[C@H]2C1	-0.96
CN1C(=O)c2cc(NC(=O)c3cnccn3)ccc2OC[C@H]2O[C@@H](CC(=O)N[C@@H]3CCN(Cc4ccccc4)C3)CC[C@@H]21	-7*
C/C=C/c1ccc([C@@H]2[C@H]3CN(C(=O)c4ccncc4)CC(=O)N3[C@H]2CO)cc1	-0.28
O=C(Nc1cccc(F)c1)N1C[C@@H]2[C@H](c3ccccc31)[C@@H](CO)N2C(=O)Cc1ccccn1	0.35

Bioassay records deposited in PubChem by Broad Institute.
